Reference: ChEMBL document CHEMBL2218924, “A broad activity screen in support of a chemogenomic map for kinase signalling research and drug discovery” (Biochem J, 2013)

What was measured:
[1] = target: Serine/threonine-protein kinase 33 (Homo sapiens) (UniProt Q9BYT3); settings: at 1 µM
[2] = target: Serine/threonine-protein kinase 33 (Homo sapiens) (UniProt Q9BYT3); settings: at 10 µM
[3] = target: Serine/threonine-protein kinase PLK2 (Homo sapiens) (UniProt Q9NYY3); settings: at 10 µM
[4] = target: Tyrosine-protein kinase SYK (Homo sapiens) (UniProt P43405); settings: at 1 µM
[5] = target: T1, Mitogen-activated protein kinase kinase kinase 7 (Homo sapiens) (UniProt O43318); settings: at 1 µM
T1 sequence (whole entry): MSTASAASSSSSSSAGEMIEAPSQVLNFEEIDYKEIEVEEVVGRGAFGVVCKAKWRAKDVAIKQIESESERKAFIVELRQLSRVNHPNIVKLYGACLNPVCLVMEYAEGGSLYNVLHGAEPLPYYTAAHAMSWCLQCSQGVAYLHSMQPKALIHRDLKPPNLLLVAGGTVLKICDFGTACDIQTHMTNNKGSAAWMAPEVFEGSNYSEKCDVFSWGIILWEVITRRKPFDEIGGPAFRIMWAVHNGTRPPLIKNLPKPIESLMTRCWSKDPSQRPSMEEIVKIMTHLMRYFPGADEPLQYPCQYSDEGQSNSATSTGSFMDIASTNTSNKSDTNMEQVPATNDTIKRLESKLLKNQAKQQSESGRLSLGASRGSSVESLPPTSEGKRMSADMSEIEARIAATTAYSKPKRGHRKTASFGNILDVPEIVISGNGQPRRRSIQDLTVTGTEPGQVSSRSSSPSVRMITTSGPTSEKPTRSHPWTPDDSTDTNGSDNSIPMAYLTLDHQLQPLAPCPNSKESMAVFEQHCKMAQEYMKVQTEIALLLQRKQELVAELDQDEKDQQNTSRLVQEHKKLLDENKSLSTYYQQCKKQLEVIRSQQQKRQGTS

[6] = target: T1, Mitogen-activated protein kinase kinase kinase 7 (Homo sapiens); settings: at 10 µM
[7] = target: T2, Serine/threonine-protein kinase TAO1 (Homo sapiens) (UniProt Q7L7X3); settings: at 1 µM
T2 sequence (whole entry): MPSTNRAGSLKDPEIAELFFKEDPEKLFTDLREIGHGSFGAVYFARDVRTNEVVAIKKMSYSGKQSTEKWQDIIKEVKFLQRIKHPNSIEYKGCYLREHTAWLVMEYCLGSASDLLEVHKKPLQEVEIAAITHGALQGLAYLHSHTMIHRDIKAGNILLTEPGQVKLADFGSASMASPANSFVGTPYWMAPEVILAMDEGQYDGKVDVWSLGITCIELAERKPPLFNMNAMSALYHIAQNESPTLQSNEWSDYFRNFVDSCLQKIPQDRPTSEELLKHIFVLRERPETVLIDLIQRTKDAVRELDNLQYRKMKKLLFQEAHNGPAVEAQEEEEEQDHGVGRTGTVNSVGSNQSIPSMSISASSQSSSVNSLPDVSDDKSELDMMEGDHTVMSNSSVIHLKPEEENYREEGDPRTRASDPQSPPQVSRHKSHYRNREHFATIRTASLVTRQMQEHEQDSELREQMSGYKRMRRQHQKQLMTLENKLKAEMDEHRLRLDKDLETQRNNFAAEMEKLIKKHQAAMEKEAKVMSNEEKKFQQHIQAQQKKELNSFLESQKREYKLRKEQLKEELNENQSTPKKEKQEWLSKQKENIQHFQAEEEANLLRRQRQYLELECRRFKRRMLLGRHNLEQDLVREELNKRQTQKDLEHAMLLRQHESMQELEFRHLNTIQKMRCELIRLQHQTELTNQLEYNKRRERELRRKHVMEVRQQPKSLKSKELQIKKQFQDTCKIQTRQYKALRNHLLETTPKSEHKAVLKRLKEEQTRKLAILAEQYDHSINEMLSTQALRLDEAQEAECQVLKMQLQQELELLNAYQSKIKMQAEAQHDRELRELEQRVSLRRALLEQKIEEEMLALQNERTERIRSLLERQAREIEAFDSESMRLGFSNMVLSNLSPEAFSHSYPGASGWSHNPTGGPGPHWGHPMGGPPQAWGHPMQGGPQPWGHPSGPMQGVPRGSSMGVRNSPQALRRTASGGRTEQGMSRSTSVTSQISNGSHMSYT

[8] = target: T2, Serine/threonine-protein kinase TAO1 (Homo sapiens); settings: at 10 µM
[9] = target: T3, Serine/threonine-protein kinase TAO2 (Homo sapiens) (UniProt Q9UL54); settings: at 1 µM
T3 sequence (whole entry): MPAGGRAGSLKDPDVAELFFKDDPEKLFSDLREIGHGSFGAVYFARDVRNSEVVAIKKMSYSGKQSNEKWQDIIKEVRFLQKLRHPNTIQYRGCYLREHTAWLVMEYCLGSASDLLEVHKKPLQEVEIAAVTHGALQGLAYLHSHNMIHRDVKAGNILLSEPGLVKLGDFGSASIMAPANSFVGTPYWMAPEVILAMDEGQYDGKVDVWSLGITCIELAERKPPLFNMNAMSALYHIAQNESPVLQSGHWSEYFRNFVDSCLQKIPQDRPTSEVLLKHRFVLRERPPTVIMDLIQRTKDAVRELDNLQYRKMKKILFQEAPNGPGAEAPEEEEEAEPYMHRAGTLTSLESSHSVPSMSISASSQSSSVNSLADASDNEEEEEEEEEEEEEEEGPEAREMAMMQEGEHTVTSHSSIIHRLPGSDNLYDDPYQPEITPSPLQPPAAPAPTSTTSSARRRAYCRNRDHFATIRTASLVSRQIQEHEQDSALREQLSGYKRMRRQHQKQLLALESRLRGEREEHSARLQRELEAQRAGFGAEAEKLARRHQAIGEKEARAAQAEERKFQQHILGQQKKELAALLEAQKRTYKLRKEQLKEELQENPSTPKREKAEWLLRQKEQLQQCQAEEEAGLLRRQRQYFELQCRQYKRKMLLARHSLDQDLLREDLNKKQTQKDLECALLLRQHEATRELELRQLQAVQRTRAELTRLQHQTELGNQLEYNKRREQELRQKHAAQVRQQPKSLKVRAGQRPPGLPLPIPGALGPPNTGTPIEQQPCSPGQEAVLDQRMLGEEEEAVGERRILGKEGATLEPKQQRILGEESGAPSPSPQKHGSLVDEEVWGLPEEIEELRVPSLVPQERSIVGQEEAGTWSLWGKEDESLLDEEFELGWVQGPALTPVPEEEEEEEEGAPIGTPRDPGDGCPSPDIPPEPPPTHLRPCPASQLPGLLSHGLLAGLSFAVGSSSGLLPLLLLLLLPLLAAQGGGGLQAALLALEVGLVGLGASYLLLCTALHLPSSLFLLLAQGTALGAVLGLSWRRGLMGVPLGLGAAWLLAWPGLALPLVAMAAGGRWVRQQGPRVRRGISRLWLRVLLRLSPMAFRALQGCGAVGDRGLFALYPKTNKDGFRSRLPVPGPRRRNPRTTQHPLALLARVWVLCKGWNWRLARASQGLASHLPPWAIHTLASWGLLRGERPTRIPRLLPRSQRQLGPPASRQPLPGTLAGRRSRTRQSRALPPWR

[10] = target: T3, Serine/threonine-protein kinase TAO2 (Homo sapiens); settings: at 10 µM
[11] = target: T4, Serine/threonine-protein kinase TAO3 (Homo sapiens) (UniProt Q9H2K8); settings: at 1 µM
T4 sequence (whole entry): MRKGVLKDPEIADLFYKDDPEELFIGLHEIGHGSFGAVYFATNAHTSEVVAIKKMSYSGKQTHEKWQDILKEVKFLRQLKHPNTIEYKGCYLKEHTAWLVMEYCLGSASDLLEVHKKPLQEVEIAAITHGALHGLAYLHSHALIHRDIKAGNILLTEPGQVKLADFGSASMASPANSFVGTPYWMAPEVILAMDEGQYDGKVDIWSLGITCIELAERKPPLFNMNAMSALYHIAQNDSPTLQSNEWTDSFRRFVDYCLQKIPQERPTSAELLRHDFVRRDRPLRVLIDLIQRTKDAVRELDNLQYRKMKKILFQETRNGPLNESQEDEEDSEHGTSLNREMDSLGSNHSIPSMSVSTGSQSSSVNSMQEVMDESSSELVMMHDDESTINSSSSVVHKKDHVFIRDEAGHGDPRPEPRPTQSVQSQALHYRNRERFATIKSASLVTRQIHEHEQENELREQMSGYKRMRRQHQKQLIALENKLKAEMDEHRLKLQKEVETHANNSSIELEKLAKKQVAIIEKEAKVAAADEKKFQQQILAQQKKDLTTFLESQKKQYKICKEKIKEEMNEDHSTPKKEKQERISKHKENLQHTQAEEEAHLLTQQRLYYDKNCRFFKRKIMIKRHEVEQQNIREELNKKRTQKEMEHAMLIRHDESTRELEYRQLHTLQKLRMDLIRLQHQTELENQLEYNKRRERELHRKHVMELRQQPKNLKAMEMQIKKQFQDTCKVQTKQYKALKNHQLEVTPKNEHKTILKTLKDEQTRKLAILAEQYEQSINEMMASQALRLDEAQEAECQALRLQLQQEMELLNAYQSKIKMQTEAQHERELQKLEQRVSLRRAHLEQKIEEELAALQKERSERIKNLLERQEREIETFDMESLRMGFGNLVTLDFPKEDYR

[12] = target: T4, Serine/threonine-protein kinase TAO3 (Homo sapiens); settings: at 10 µM
[13] = target: T5, Serine/threonine-protein kinase TBK1 (Homo sapiens) (UniProt Q9UHD2); settings: at 1 µM
T5 sequence (whole entry): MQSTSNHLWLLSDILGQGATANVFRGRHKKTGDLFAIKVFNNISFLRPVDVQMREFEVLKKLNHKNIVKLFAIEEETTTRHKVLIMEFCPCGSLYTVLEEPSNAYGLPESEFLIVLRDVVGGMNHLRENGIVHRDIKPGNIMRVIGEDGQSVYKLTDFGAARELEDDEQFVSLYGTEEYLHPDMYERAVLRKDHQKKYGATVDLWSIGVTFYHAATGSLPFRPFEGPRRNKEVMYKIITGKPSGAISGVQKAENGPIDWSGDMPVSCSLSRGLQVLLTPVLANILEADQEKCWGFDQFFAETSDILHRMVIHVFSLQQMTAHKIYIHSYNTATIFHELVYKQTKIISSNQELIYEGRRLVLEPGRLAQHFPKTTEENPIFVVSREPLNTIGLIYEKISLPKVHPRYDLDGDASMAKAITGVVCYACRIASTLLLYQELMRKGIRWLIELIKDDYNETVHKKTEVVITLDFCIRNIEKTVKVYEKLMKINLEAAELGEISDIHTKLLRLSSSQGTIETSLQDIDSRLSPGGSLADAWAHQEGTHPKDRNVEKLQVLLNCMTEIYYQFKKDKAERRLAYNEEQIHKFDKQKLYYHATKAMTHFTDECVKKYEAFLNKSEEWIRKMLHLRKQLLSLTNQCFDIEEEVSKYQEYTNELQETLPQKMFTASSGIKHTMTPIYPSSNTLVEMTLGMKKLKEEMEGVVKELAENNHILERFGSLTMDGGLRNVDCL

[14] = target: T6, TGF-beta receptor type-1 (Homo sapiens) (UniProt P36897); settings: at 1 µM
T6 sequence (whole entry): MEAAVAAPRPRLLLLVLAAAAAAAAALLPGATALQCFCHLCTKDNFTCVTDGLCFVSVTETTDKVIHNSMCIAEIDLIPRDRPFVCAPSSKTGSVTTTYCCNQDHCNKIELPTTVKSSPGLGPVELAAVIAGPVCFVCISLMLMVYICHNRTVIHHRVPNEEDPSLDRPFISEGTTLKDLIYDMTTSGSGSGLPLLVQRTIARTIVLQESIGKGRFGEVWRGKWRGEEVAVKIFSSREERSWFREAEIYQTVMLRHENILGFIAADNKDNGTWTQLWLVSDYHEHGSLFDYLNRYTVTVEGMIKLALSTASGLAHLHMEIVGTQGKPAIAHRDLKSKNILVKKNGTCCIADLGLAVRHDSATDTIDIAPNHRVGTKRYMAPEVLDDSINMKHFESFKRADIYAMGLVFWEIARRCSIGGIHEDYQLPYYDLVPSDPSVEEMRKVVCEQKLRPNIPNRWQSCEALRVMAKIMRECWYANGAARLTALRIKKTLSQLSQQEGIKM

[15] = target: T6, TGF-beta receptor type-1 (Homo sapiens); settings: at 10 µM
[16] = target: Insulin-like growth factor 1 receptor (Homo sapiens) (UniProt P08069); settings: at 1 µM
[17] = target: Insulin-like growth factor 1 receptor (Homo sapiens) (UniProt P08069); settings: at 10 µM
[18] = target: T5, Serine/threonine-protein kinase TBK1 (Homo sapiens); settings: at 10 µM
[19] = target: Serine/threonine-protein kinase PLK2 (Homo sapiens) (UniProt Q9NYY3); settings: at 1 µM
[20] = target: Tyrosine-protein kinase SYK (Homo sapiens) (UniProt P43405); settings: at 10 µM

Insulin-like growth factor 1 receptor (Homo sapiens), sequence (P08069 31-736 limits assumed): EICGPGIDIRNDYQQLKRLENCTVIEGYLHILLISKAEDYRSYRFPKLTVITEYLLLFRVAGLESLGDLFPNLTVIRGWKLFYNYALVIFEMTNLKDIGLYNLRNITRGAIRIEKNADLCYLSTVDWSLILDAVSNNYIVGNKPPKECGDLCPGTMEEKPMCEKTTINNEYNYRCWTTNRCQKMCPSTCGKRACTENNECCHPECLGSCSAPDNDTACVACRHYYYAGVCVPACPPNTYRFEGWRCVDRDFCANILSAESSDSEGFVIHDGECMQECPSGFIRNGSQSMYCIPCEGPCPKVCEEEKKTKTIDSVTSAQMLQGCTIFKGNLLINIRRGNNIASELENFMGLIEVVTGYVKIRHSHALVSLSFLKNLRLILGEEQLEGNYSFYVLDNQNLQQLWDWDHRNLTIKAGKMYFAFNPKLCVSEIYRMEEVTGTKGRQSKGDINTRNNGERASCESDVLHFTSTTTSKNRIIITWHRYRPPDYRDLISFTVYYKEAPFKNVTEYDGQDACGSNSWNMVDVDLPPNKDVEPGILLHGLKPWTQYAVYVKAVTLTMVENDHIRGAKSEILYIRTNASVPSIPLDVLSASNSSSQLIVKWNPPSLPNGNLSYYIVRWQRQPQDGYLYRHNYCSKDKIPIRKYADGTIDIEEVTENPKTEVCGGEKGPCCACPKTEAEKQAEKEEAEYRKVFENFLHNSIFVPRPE
Insulin-like growth factor 1 receptor (Homo sapiens), sequence (P08069 741-1367 limits assumed): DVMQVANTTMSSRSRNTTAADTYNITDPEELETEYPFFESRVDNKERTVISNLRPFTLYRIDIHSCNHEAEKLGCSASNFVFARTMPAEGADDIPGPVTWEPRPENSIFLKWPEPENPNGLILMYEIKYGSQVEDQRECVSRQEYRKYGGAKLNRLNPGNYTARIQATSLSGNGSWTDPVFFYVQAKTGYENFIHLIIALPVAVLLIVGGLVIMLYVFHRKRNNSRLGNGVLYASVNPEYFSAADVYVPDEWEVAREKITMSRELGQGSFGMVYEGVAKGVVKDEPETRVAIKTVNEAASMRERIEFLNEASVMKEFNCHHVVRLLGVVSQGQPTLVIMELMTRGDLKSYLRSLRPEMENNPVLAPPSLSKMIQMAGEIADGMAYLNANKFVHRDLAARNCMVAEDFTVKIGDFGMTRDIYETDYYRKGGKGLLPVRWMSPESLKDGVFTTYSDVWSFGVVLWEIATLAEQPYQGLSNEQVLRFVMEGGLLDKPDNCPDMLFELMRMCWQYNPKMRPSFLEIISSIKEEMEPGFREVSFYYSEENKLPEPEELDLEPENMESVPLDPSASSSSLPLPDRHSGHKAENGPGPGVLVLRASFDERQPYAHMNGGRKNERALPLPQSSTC
Serine/threonine-protein kinase PLK2 (Homo sapiens), sequence (Q9NYY3 whole entry, looked up): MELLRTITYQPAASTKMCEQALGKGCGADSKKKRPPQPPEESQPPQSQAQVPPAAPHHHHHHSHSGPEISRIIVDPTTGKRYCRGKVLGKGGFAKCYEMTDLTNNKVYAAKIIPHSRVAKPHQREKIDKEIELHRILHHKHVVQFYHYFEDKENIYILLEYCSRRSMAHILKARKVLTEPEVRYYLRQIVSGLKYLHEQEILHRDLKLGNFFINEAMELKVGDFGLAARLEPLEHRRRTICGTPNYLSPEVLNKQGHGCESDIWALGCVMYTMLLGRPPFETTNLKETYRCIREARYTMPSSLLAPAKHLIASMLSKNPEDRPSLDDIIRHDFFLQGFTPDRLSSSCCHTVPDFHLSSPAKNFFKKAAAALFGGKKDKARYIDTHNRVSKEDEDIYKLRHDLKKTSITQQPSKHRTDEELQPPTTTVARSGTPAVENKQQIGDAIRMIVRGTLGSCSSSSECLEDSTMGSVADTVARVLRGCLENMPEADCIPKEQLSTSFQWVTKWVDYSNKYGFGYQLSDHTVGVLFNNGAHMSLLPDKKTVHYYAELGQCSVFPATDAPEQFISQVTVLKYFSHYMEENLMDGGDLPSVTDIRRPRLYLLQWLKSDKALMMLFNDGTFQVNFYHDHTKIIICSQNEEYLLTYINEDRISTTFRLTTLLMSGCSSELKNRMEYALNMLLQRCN
Serine/threonine-protein kinase 33 (Homo sapiens), sequence (Q9BYT3 whole entry, looked up): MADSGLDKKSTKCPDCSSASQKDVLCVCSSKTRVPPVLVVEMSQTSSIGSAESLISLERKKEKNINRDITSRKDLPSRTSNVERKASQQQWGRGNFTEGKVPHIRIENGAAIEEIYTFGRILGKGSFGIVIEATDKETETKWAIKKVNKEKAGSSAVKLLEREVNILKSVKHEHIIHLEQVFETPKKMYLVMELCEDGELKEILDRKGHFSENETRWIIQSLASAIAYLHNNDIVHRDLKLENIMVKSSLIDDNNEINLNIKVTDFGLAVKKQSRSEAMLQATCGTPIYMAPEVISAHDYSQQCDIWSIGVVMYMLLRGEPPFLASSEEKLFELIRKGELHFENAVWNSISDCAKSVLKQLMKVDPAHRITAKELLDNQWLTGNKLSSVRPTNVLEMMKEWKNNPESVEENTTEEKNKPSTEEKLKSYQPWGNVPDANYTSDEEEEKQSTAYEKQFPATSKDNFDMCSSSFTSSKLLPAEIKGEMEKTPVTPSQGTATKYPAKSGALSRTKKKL

SMILES	residual activity [1]	residual activity [2]	residual activity [3]	residual activity [4]	residual activity [5]	residual activity [6]	residual activity [7]	residual activity [8]	residual activity [9]	residual activity [10]	residual activity [11]	residual activity [12]	residual activity [13]	residual activity [14]	residual activity [15]	residual activity [16]	residual activity [17]	residual activity [18]	residual activity [19]	residual activity [20]
CC(C)(C)c1cc(C=C(C#N)C#N)cc(Br)c1O	110%	108%	67%	128%	104%	103%	112%	70%	113%	103%	101%	97%	103%	97%	97%	105%	104%	–	–	–
CN[C@@H]1C[C@H]2O[C@@](C)([C@@H]1OC)n1c3ccccc3c3c4c(c5c6ccccc6n2c5c31)C(=O)NC4	–	–	–	–	–	–	–	–	–	–	–	–	–	79%	30%	–	–	0%	–	–
O=C1c2ccccc2-c2nc3nnnn3nc21	103%	100%	34%	–	–	–	–	–	111%	103%	–	–	–	–	–	–	–	83%	73%	–
COC(=O)[C@@]1(O)C[C@H]2O[C@]1(C)n1c3ccccc3c3c4c(c5c6ccccc6n2c5c31)C(=O)NC4	7%	0%	36%	1%	-1%	-5%	5%	3%	16%	2%	10%	3%	-1%	49%	8%	23%	3%	3%	–	2%
O=C1NC(=O)c2c1c1c3ccccc3n3c1c1c2c2ccccc2n1C1CCC3O1	–	–	–	90%	88%	89%	75%	69%	–	–	96%	94%	54%	–	–	–	–	62%	–	80%
O=c1[nH]c2ccccc2n1C1CCN(Cc2ccc(-c3nc4cc5[nH]cnc5cc4nc3-c3ccccc3)cc2)CC1	100%	95%	92%	125%	97%	96%	102%	65%	101%	56%	93%	66%	82%	91%	87%	98%	80%	68%	91%	76%
